# Only some compounds are listed: those with a hit (about 3.1% of all), similar ones and a draw of the others.
# HEK293 cAMP ctrl – parental HEK293 cAMP activation (counter-screen); parental HEK293 CNG cAMP sensor, membrane potential fluorescence; Potency, µM (series often up to 57.1 µM), for inactives: at the highest dose activation, actives largely listed as activators; 73,000 compounds, 2.5% hits; AID 938; note: % of control where 0% means no effect; nearly all actives have a fitted effect of over 55% in size
#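 Parental HEK 293 cells stably expressing a cAMP-gated CNG channel were loaded with membrane potential dye containing 100 uM RO 20-1724 for 60 min. Compound added for 30 min; depolarization read as fluorescence intensity at 590 nm.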
# IkB sig inh – suppresses IkB signaling in ABC-DLBCL reporter cells | ABC-DLBCL IkBa-CBG/CBR dual luciferase ratio, 4 h; response scale: scaled: untreated 0%, proteasome inhibitor 100% | 110,000 compounds, 0.04% hits | Potency, µM (doses to about 57.1 µM), for inactives: at the highest dose IkBa stabilization activation | AID 445; active = well fitted curve in the direction sought with a large enough effect in the signal ratio, not every such curve was filed as active; inconclusive = small, poorly fitted or top-dose-only effect, or a change in a side signal; the % refers to the signal ratio;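 note: the direction sought is a rising ratio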
#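 Luminescence ratio of IκBα-fused green versus native red beetle luciferase in OCI-Ly3 cells, 4 h post-doxycycline with compound; red signal alone, scaled from basal (0%) to zero light (-100%), flagged nonspecific or cytotoxic effects.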
# Peg3 imprint – inducers of genomic imprint erasure in mouse ES cells; Potency, µM (top dose mostly 60.7 µM), for inactives: top-dose activity change, positive = activation, most hits filed as activators; 110,000 compounds, 0.02% hits; AID 1948; mouse ES Peg3-LacZ reporter, beta-gal luminescence, 40 h
#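 Gelatin-coated wells received 300 freshly trypsinized female ES cells with a Peg3LacZ-Neo reporter on the maternal allele, then incubated 40 hours at 37C. BetaGlo was added for 5 minutes at room temperature before a single luminescence read.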
# p53ts 39C tox – cytotoxicity in p53ts cells at nonpermissive temperature | H1299-p53A138V viability at 39C, ATP luminescence, 24 h | Potency, µM (top dose mostly 46.1 µM), without a hit: top-dose activity change, negative = cell killing, most hits filed as cytotoxic | 130,000 compounds, 1.5% hits; note: % is set by controls: 0 for no effect and ±100 for the full control effect; nearly all actives have a fitted effect of over 55% in size
# p53ts 32C kill – cytotoxicity in p53ts cells at permissive temperature; H1299-p53A138V at 32C, ATP luminescence viability, 24 h; Potency, µM (top dose mostly 46.1 µM), for inactives: at the top dose activity change, negative = cytotoxicity, actives largely listed as cytotoxic; 130,000 compounds, 0.93% hits; AID 924;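 note: 0% = DMSO and -100% = full killing by reference compound; nearly all actives have a fitted effect of over 55% in size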
#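 Cells: H1299 p53ts (A138V), 600/well, pre-incubated 16–30 h at 37C. Cpd up to 46 uM, 24 h, 32C. Readout: ATPlite luminescence, 20 min RT. Normalization: DMSO vs tamoxifen 100 uM. AC50 by Hill equation.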
# TSHR agonist – TSH receptor (human) agonism. P16473. HEK293-CNG-TSHR cells (CNG channel as cAMP sensor), membrane potential dye, cAMP. Potency, µM (doses to about 57.1 µM), without a hit: top-dose activation, most hits filed as activators. 73,000 compounds, 0.48% hits. AID 926; active = well fitted activation curve with a large enough effect in the main read-out, with a control signal flat, not every such curve was filed as active; inconclusive = small, poorly fitted or top-dose-only effect, or a change in a side signal; inactive = no such curve, though single readings can be large or run the other way; % of control where 0% means no effect;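 note: the control signal comes from parental cells without the receptor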
# Target sequence (P16473 whole entry, looked up): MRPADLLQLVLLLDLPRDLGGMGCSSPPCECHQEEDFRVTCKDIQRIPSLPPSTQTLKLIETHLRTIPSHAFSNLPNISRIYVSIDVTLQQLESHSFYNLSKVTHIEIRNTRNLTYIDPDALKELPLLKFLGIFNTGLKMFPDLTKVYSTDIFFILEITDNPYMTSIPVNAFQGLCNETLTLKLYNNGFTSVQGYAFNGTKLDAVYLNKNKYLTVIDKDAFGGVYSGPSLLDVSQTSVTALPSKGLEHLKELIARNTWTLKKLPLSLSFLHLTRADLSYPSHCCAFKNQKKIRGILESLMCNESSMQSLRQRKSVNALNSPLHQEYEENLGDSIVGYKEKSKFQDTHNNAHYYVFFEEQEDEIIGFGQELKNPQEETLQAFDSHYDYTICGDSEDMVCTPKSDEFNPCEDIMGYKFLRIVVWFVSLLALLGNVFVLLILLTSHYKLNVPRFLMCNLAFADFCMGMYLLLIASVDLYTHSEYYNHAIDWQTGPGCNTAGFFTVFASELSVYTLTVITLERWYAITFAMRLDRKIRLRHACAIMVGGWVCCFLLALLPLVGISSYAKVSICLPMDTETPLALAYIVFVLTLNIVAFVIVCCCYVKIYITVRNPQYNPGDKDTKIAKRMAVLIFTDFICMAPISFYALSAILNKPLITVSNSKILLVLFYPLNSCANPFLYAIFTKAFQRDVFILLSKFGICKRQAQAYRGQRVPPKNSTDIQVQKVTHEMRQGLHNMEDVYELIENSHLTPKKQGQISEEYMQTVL
#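 HEK 293 cells stably expressing TSHR and a cAMP-gated CNG channel; parental CNG-only cells as counterscreen. Cells preloaded 60 min with membrane potential dye plus 100 uM RO 20-1724, then compound 30 min; fluorescence read at 590 nm.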
# The depositor's hits bear a star; ? = inconclusive; . = no result given; [ ] = remark or other dose. Unless noted, calls come from the whole dose curve; as a rule, active = well fitted curve in the direction sought with a large enough effect; inconclusive = small, poorly fitted or top-dose-only effect, or another doubt; inactive = no such curve, though single readings can be large; an effect the other way counts as inactive or inconclusive. Potency is the fitted concentration of half-maximal effect.
SMILES,HEK293 cAMP ctrl,IkB sig inh,Peg3 imprint,p53ts 39C tox,p53ts 32C kill,TSHR agonist
Cc1ccc(CNC(=O)Cn2ncc3c(C)n(Cc4ccc(Cl)cc4)c(C)c3c2=O)cc1,.,?,-8.9%[10.9 µM],15.8µM*,-14.6%,.
Cc1nc(N2CCOCC2)c2c(C(=O)N(C)c3ccccc3)c(C)oc2n1,.,1.8%,-4.7%[10.9 µM],-2.9%,0.5%,.
COc1ccc(-n2ncc3c(NC(C)C)ncnc32)cc1,-5.9%,.,.,12.6µM*,12.6µM*,-0.5%
COc1ccc(C(=O)NCC(c2ccc(N(C)C)cc2)N2CCc3ccccc32)cc1 (stereo not drawn),.,3.4%,-14.7%[10.9 µM],10µM*,-12.5%,.
CCOc1ccc(-c2nn3c(-c4ccccc4)nnc3s2)cc1,?,1.9%,20.9%,-7.3%,-1.5%,?
Cc1cccc(-n2ncc3c(NC4CCCCC4)ncnc32)c1,?,9.0%,-18.0%,15.8µM*,10µM*,?
COC(=O)[C@@]1(Cc2ccc(OC)cc2)[C@H]2c3cc(C(=O)N4CCCC4)n(Cc4ccccn4)c3C[C@H]2CN1C(=O)c1ccccc1,?,.,-7.9%,-11.5%,-1.6%,?
O=C(CSc1nnc(Cn2nnc3ccccc32)o1)N(Cc1ccc(F)cc1)c1ccccc1,15.8µM*,?,-7.7%,-10.3%,5.0%,?
COc1ccc(OC)c(NC2=NC3(CCCC3)N=C(N)N2)c1,2.2%,-2.0%,-9.8%,5.7%,-4.9%,1.8%
C=C[C@@](C)(O)CC[C@H]1[C@]2(C)CCCC(C)(C)[C@H]2CC[C@]1(C)O,-7.1%,0.9%[11.4 µM],.,.,.,.
CCOc1cccc(-c2nnc3sc(COc4ccc(C)cc4)nn23)c1,25.1µM*,-0.5%,-8.3%,-2.0%,-13.3%,?
CN1C(=O)Cn2c1nc1ccccc12,20µM*,0.4%,8.8%,0.7%,-6.8%,?
COc1ccc(C(CC(=O)NCc2ccc(Cl)cc2)N2Cc3ccccc3C2=O)cc1OC (stereo not drawn),.,1.6%,-1.0%[10.9 µM],-16.0%,10.2%,.
Cc1cc(N2CCN(c3ccccc3)CC2)n2c(n1)nc1ccccc12,25.1µM*,0.5%,-4.1%,12.6%,5.1%,?
Cc1cc(C)c(NC(=O)CCCn2c(C)c3cnn(-c4ccccc4)c(=O)c3c2C)c(C)c1,.,?,-9.7%[10.9 µM],-15.6%,3.7%,.
CC(C)=CCNc1ncnc2nc[nH]c12,-2.0%[11.4 µM],-0.3%[11.4 µM],1.0%[10.9 µM],12.3%[9.22 µM],0.9%[9.22 µM],-7.4%[11.4 µM]
CC(C)CC(c1nnnn1Cc1ccco1)N1CCN(C2CCCC2)CC1 (stereo not drawn),3.16µM*,-0.3%,-9.0%,-4.2%,-0.1%,?
CCCN1CCN(CCCNC(=O)c2cc3c(s2)-c2ccccc2OC3)CC1,.,?,-12.1%[10.9 µM],?,-17.0%,.
CCn1c(=O)c2cc(C(=O)NC3CCCCCC3)sc2c2ccccc21,.,-0.9%,-13.6%[10.9 µM],-4.1%,17.9%,.
CC1=C(C(=O)N(C)Cc2ccccc2)C2(CCC(C)CC2)OC1=O (stereo not drawn),6.31µM*,1.5%,-14.2%,1.8%,-2.5%,?
O=C(C1CC1)N1CCN=C1SCc1cccc(F)c1,14.3%,-2.1%,-1.6%,1.4%,-2.8%,4.8%
COc1ccccc1CNC(=O)CSc1ccc(-c2sc(-c3ccccc3)nc2C)nn1,.,-1.2%,-17.5%[10.9 µM],-8.3%,-4.2%,.
O=S1(=O)C=C(Sc2nc3cc(Cl)ccc3o2)c2ccccc21,7.5%,?,-36.8%,20µM*,10µM*,2.0%
Oc1c(CN2CCc3ccccc3C2)cc(Cl)c2cccnc12,1.5%,?,-31.0%,3.98µM*,12.6µM*,-0.3%
CCN(CC)c1ccc2cc(NC(=O)CCC(=O)O)c(=O)oc2c1,1.4%,?,-14.0%,12.6µM*,?,-12.5%
SMILES,HEK293 cAMP ctrl,IkB sig inh,Peg3 imprint,p53ts 39C tox,p53ts 32C kill,TSHR agonist
Cc1cc(C2=NNC(=NC3CC3)SC2)c(C)n1Cc1ccco1,.,.,.,12.6µM*,.,.
O=C1[C@H]2[C@H]3[C@H](O)[C@H](O)C/C(=N/OCc4ccccc4)[C@@H]3CC[C@@H]2C(=O)N1c1cccc(Oc2ccccc2)c1,?,.,.,7.0%[9.22 µM],-0.2%[9.22 µM],?
Cc1cc(C(=O)OCC(=O)NCc2ccco2)c(C)n1-c1ccc(F)cc1,15.8µM*,?,-24.5%,-2.5%,-0.7%,?
Cc1cc2c(cc1NS(=O)(=O)c1ccc(Br)cc1)n(C)c(=O)c(=O)n2C,.,1.1%,13.2%[10.9 µM],6.8%,-3.3%,.
C/C=C/Cn1c(SCc2ccc(Cl)cc2)nc2c1c(=O)[nH]c(=O)n2C,25.1µM*,?,-0.7%,-17.5%,-3.5%,?
CCN(CC)c1ccc2cc(C(N)=O)c(=O)oc2c1,.,.,.,-6.0%,-9.8%,.
COc1ccc(-c2cc(CCCC(=O)NCCc3cc(OC)ccc3OC)no2)cc1,31.6µM*,?,-10.8%,-7.2%,-4.9%,?
CC(=O)c1c(C(C)=O)c(C)n(NC(=O)c2cccnc2)c1C,3.98µM*,?,-7.5%,1.1%,-7.3%,?
O=C1C=CC2=C3c4cc(O)c(O)cc4C[C@@]3(O)COC2=C1O,1.0%,1.6%[11.4 µM],.,.,.,4.9%
O=C(O)CCCn1nc(-c2ccccc2)c2ccccc21,0.159µM*,1.7%,1.7%,1.2%,2.9%,?
Oc1ccc(CN2CCN(Cc3ccccc3)CC2)c2cccnc12,5.2%,0.7%,-43.5%,-23.4%,?,-1.4%
CC(C)C1C(=O)Nc2ccc(S(=O)(=O)NCCc3ccc(Cl)cc3)cc21 (stereo not drawn),.,?,3.1%[10.9 µM],-10.2%,10.6%,.
COc1cc(-c2cc(C(=O)N3CCN(c4ccccn4)CC3)c3ccccc3n2)cc(OC)c1OC,0.4%,?,-10.7%,-8.6%,14.3%,15.4%[11.4 µM]
Oc1ccc(NCc2ccccc2OCc2ccccc2Cl)cc1,.,?,-9.2%[10.9 µM],-7.2%,-0.3%,.
Cc1cc(=O)oc2cc(O)cc(O)c12,11.8%,-1.4%,-3.3%,11.2%,11.4%[1.84 µM],?
Cc1ccc2nc(-c3c[nH]c4ccccc34)c(Nc3ccccc3)n2c1,.,?,-3.9%[10.9 µM],-22.2%,-4.6%,.
CCc1ccccc1N(CC)C(=O)c1cc2c(s1)-c1ccccc1SC2,.,?,-14.0%[10.9 µM],?,12.8%,.
Cc1ccc2c(c1)N(CC(=O)N1CCN(c3nc4ccccc4s3)CC1)C(=O)C(C)O2 (stereo not drawn),6.31µM*,?,-4.0%,-1.2%,3.4%,?
Cc1ccc(CN(C(=O)c2ccccc2F)c2ccccn2)o1,.,?,-8.1%[10.9 µM],-9.3%,-4.1%,.
Cn1c(C(=O)Nc2ccc3c(c2)OCO3)cc2sccc21,-14.2%,2.9%,-51.7%,15.8µM*,?,-13.7%
CCCc1oc2ccc(NS(=O)(=O)c3ccc(OC)cc3)cc2c1C(=O)OCC,.,?,-23.3%[10.9 µM],?,-2.4%,.
Cc1cccc(-c2nc(CN3CCCC(C(=O)NCCc4ccc(Cl)cc4)C3)c(C)o2)c1 (stereo not drawn),.,?,-13.5%[10.9 µM],12.6µM*,?,.

# Source: PubChem (National Center for Advancing Translational Sciences (NCATS))
